Pf apPOL block – Pf-apPOL DNA polymerase inhibition; inhibition, % at 10 µM; Recombinant Pf-apPOL, molecular beacon fluorescence, 1.5 h; actives 0.25% (n = 210,000)
mHTT-CaM PPI inh – disrupts binding of mutant huntingtin to calmodulin; P42858; AlphaScreen His-mHTT/GST-CaM binding, luminescence; inhibition, % at 15 µM; actives 3.6% (n = 190,000);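 also: 0% = both proteins with DMSO and 100% = one protein alone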
* marks the source's active call; other numbers are inactive results; · = not tested or not shown. In the library only some 3.6% were active in any assay of this set; here they are far more common. Rule as the data show it: active = inhibition above about 50%; inactive = the rest.

SMILES	Pf apPOL block	mHTT-CaM PPI inh
Cc1ccccc1C(NC(N)=O)c1ccccc1 (stereo not given)	-4	-9
Cc1c(Cl)cccc1NC(=O)C12CC3CC(CC(C3)C1)C2	-8	2
O=C(CSc1nc2[nH]ncc2c(=O)n1-c1ccccc1)Nc1ccc(C(F)(F)F)cc1	-5	37
O=S(=O)(NCc1cccnc1)c1ccc2[nH]c3c(c2c1)CCCC3	-3	22
COc1ccc(N2C[C@H](C)[C@@H](CC(=O)Nc3ccc(Br)cc3)C2=O)cc1	0	-5
COc1ccc(-c2coc3c4c(ccc3c2=O)OCN(C2CC(C)(C)NC(C)(C)C2)C4)cc1OC	-5	2
COc1ccc(OC)c(NC(=O)c2sc3nc(-c4ccccc4)cn3c2C)c1	-2	1
CCOC1=NN(c2ccc([N+](=O)[O-])cc2)C(=O)/C1=C\c1cc(OC)c(OC)c(OC)c1	29	12
CC(=O)N1CCN(c2ccc([N+](=O)[O-])c(N3CCCCC3)c2)CC1	-12	13
COc1ccccc1CNc1ccc2c(c1)ncn2-c1ccccc1	8	69*
Cc1nn2c(N)cc(-c3ccccc3)nc2c1-c1ccccc1	1	83*
CCOc1ccc(Cl)cc1/C=C(\C#N)c1nc2ccc(C)cc2[nH]1	7	-17
COc1ccc(C=CC(=O)N2CCc3cc(OC)c(OC)cc3C2COc2ccc3c(C)cc(=O)oc3c2)cc1OC (stereo not given)	-1	69*
CCOCCCNC(=O)c1cnn2c(C)c(Cc3ccc(Cl)cc3)c(C)nc12	-18	65*
O=S(=O)(Nc1ccc(NS(=O)(=O)c2ccc(F)cc2)cc1)c1ccc(F)cc1	-2	4
Cc1ccc(-c2cc(O)cc3sc(=O)oc23)cc1	-4	75*
CCOc1ccc(C2C3=C(CCCC3=O)Nc3ncnn32)cc1 (stereo not given)	-1	-7
CCn1c(=O)[nH]c2ccc(Br)cc2c1=O	7	5
CCOc1ccc2c(c1)C(=O)c1cc(OCC(=O)O)ccc1-2	-1	2
COc1cc(-c2nc(-c3cccs3)c(-c3cccs3)[nH]2)ccc1O	0	97*
Cc1nc(-c2ccncc2)nc2c1CCC(=O)N2Cc1ccncc1	14	6
CC(C)n1cc2cc(C(=O)N3CCN(Cc4ccc5c(c4)OCO5)CC3)sc2c1	-10	65*
COc1ccc(-c2ncc3c(n2)CCN(C(=O)c2ccc(C(F)(F)F)cc2)C3)cc1	-2	7
O=C(c1ccccn1)N1CCC(Nc2cccnc2)C1 (stereo not given)	-4	3
O=C(NCc1cccs1)Nc1nc(-c2ccccn2)cs1	-7	100*
SMILES	Pf apPOL block	mHTT-CaM PPI inh
COc1ccc(Nc2nc(-c3ccc(F)cc3F)cs2)cc1	-2	4
COc1ccc(C2=NN3C(C2)c2cccc(OC)c2OC32CCCCC2)cc1 (stereo not given)	-20	50
CC(NC(=O)CC(C(=O)N1CCc2ccccc21)n1ccnc1)C12CC3CC(CC(C3)C1)C2 (stereo not given)	-4	59*
O=C1NC(=O)N(c2ccccc2F)C(=O)/C1=C/c1cn(CC(=O)N2CCCC2)c2ccccc12	-1	75*
COc1cc(C2=NOC(C(=O)Nc3ccc4c(c3)OCO4)C2)cc(OC)c1OC (stereo not given)	-5	60*
COc1ccc(/C=C2\CCC(C3CCCC3)C2=O)cc1 (stereo not given)	-2	-19
Cc1c(C(=O)C=CN(C)C)nnn1-c1ccc(Cl)cc1C#N	-6	·
Cc1nccn1CCNC(=O)C(=O)Nc1ccc(OC(F)(F)F)cc1	-14	-7
Cc1c(C=O)c(C=O)c(C)n1-c1ccc(N(C)C)cc1	-4	4
N#Cc1ccc(CNC(=S)Nc2ccc(Cl)c(Cl)c2)cc1	61*	·
COc1ccccc1N1COc2ccc(F)cc2C1	5	47
O=C1Nc2ccc(Cl)cc2/C1=C/c1ccccc1F	7	19
COc1ccc(C)cc1NC(=O)N1CCC2(CC1)NC(=O)c1cccc(Cl)c1N2	-1	7
O=C(CSCc1ccc(F)cc1)N1CCC(c2ccncc2)CC1	-2	4
COc1ccc(C2C3=C(Nc4ncnn42)c2ccccc2OC3c2cccc(OC)c2)cc1 (stereo not given)	-5	56*
O=C(CCS(=O)(=O)c1ccc(Br)s1)Nc1ccc(C(F)(F)F)cc1	-4	-13
COc1ccc(CCN2CC(=O)N3CCCC(C4=CC(=O)C=CC4=O)=C3C2=O)cc1OC	2	21
CCCN1C(=O)/C(=C\c2nc3ccccc3c(=O)n2-c2ccc(OC)cc2)c2ccccc21	-34	3
CN(C)c1ccc(C(=O)Nc2cc(-c3ccccn3)no2)cc1	-14	-5
Cc1nc(-c2cccc(NC(=O)c3cccc([N+](=O)[O-])c3)c2)cs1	-4	7

Source: PubChem (University of Kansas High Throughput Screening Laboratory)
